{"source": "the supplement of paper PMC10338343", "note": "± gives the standard deviation.", "data": [{"tested_on": "EfPiwi piRISC loaded with piRNA #1 (26 nt)", "assay": "pre-steady-state target cleavage rate (min^-1); auxiliary factor: 500 nM Ephydatia muelleri Gtsf1; guide: piRNA #1 5'p-UGAGGUAGUAGGUUGUAUAGUAUCCA; MIWI and MILI are mouse PIWI proteins and EfPiwi is from a freshwater sponge; tags in brackets are library labels; higher = faster piRNA-guided slicing of the target", "how_it_was_run": "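A transcribed, DNA-blocked target RNA library […] was incubated at 33 °C for 0–8 or 0–960 min with 1 nM active affinity-purified piRISC carrying one synthetic guide, in HEPES–potassium acetate buffer with or without 500 nM GTSF1 partner protein. Uncleaved targets were then sequenced and normalised to depth and to weakly complementary targets. Data from three trials were pooled, with k3 capped at 0.0001 min^-1, and a burst-and-steady-state fit yielded the pre-steady-state cleavage rate.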", "values": [{"sequence": "GGAGACCAAACUAUACAACCUAGUACCUCA", "pre-steady-state target cleavage rate": "0.00518 ± 0.0029"}, {"sequence": "GGAGACCUUACUAUACAACCUACUCCCUCA", "pre-steady-state target cleavage rate": "0.00342 ± 0.0031"}, {"sequence": "GGAGAGGAUACUAUACUACCUACUUCCUCA", "pre-steady-state target cleavage rate": "0.00269 ± 0.002"}, {"sequence": "GGAGCGGAUACUAUACAACCUACUACCUCA", "pre-steady-state target cleavage rate": "0.141 ± 0.048"}, {"sequence": "GGAGUGGAUUCUAUACAACCUUCUACCUCA", "pre-steady-state target cleavage rate": "0.00415 ± 0.0028"}, {"sequence": "GGAGUGGAUUGUAUACAACCUACUACCUCA", "pre-steady-state target cleavage rate": "0.00594 ± 0.0037"}, {"sequence": "GGAGACCUAUCUUAUACAACCUACUACCUCA", "pre-steady-state target cleavage rate": "0.0118 ± 0.0052"}, {"sequence": "GGAGAGGAUACUAUACAACCUAUUACCUCA", "pre-steady-state target cleavage rate": "0.153 ± 0.056"}, {"sequence": "GGAGUGGAUAGCUAUACAACCUACUACCUCA", "pre-steady-state target cleavage rate": "0.00584 ± 0.0033"}, {"sequence": "GGAGACGAUACUAUACAACCUACUACUUCA", "pre-steady-state target cleavage rate": "0.00983 ± 0.0039"}, {"sequence": "GGAGACGACACUAUACAACCUACUACCUCA", "pre-steady-state target cleavage rate": "0.114 ± 0.038"}, {"sequence": "GGAGAGGAUAGUAUACAUCCUACUACCUCA", "pre-steady-state target cleavage rate": "0.00316 ± 0.0022"}, {"sequence": "GGAGUGGAUACUAUACAACCUACUCCCUCA", "pre-steady-state target cleavage rate": "0.00426 ± 0.0017"}, {"sequence": "GGAGACCAUACUAUACAACCUUCUACGUCA", "pre-steady-state target cleavage rate": "0.00387 ± 0.0029"}, {"sequence": "GGAGACCAUAGUAUACAACCUACUACCUGA", "pre-steady-state target cleavage rate": "0.00396 ± 0.0018"}, {"sequence": "GGAGUGGAAACUAUACAACCUAGUACCUCA", "pre-steady-state target cleavage rate": "0.00276 ± 0.0018"}, {"sequence": "GGAGAGGAUACUAUACAAGCUACUUCCUCA", "pre-steady-state target cleavage rate": "0.00375 ± 0.0015"}, {"sequence": "GGAGAGGAUACUAUACAACCUACUACCUCG [g2:g25:cont:t1G]", "pre-steady-state target cleavage rate": "0.143 ± 0.048"}, {"sequence": "GGAGACCUAUCUAUACAACCUACUACCCCA", "pre-steady-state target cleavage rate": "0.00444 ± 0.0032"}, {"sequence": "GGAGACGAUGACUAUACAACCUACUACCUCA", "pre-steady-state target cleavage rate": "0.11 ± 0.039"}, {"sequence": "GGAGACGAUUCAAUACAACCUACUACCUCA", "pre-steady-state target cleavage rate": "0.0447 ± 0.018"}, {"sequence": "GGAGACCAUUACUAUACAACCUACUACCUCA", "pre-steady-state target cleavage rate": "0.148 ± 0.044"}, {"sequence": "GGAGUGGAUACUAUACAACCUACUACCCCA", "pre-steady-state target cleavage rate": "0.00727 ± 0.0025"}, {"sequence": "GGAGUGCAUACUAUACAUCCUACUACCUCA", "pre-steady-state target cleavage rate": "0.0107 ± 0.0041"}, {"sequence": "GGAGACCAUACUAAACAACCUACUACCUCA", "pre-steady-state target cleavage rate": "0.0127 ± 0.0048"}, {"sequence": "GGAGACGAAUCUAUACAACCUACUACCUCA", "pre-steady-state target cleavage rate": "0.0517 ± 0.018"}, {"sequence": "GGAGACCAUACUAUACAACCAACUACGUCA", "pre-steady-state target cleavage rate": "0.00504 ± 0.004"}, {"sequence": "GGAGUGGAUAGUAUACAACCAACUACCUCA", "pre-steady-state target cleavage rate": "0.00306 ± 0.0018"}, {"sequence": "GGAGAGGAUACUUUACAACCAACUACCUCA", "pre-steady-state target cleavage rate": "0.00291 ± 0.0016"}, {"sequence": "GGAGACCAUGACUAUACAACCUACUACCUCA", "pre-steady-state target cleavage rate": "0.0764 ± 0.029"}, {"sequence": "GGAGAGGAUACUUUACAACCUACAACCUCA", "pre-steady-state target cleavage rate": "0.00228 ± 0.0015"}, {"sequence": "GGAGUGCAUACUAUACAACCAACUACCUCA", "pre-steady-state target cleavage rate": "0.00484 ± 0.0026"}, {"sequence": "GGAGAGGAUACUAUACAACGUUCUACCUCA", "pre-steady-state target cleavage rate": "0.00409 ± 0.0022"}, {"sequence": "GGAGUGGAUACUAUUCAUCCUACUACCUCA", "pre-steady-state target cleavage rate": "0.0078 ± 0.0036"}, {"sequence": "GGAGUUGAUACUAUACAACCUACUACCUCA", "pre-steady-state target cleavage rate": "0.193 ± 0.06"}, {"sequence": "GGAGACCUAUCUAUACAAGCUACUACGUCA", "pre-steady-state target cleavage rate": "0.00274 ± 0.0026"}, {"sequence": "GGAGUGGAUACUAUACAACCUACUACCUUA", "pre-steady-state target cleavage rate": "0.276 ± 0.095"}, {"sequence": "GGAGAGGAUACUAUCACAACCUACUACCUCA", "pre-steady-state target cleavage rate": "0.0777 ± 0.031"}, {"sequence": "GGAGACCUUACUAUACAACCUACUAGGAGA [g6:g22:cont:t1A]", "pre-steady-state target cleavage rate": "0.00279 ± 0.0024"}, {"sequence": "GGAGUCGAUACUAUACAACCAACUACCUCA", "pre-steady-state target cleavage rate": "0.00517 ± 0.002"}]}]}
